The target in assay [1] is ATP-dependent 6-phosphofructokinase (Trypanosoma brucei brucei) (UniProt O15648). Put plainly: qHTS Assay to Find Inhibitors of T. brucei phosphofructokinase: hit validation (AID 492961).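 Note: luminescence reports ADP formed as PFK phosphorylates fructose-6-phosphate with ATP; % is set by controls: 0 for no effect and ±100 for the full control effect.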 Summed up:
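Measures ADP output of PFK (1.25 nM) at 0.1 mM ATP, 0.5 mM F6P, pH 8.0 TEA buffer with 5 mM MgCl2. No-enzyme wells define full inhibition; uninhibited enzyme wells define zero.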
For orientation: Quantitative high-throughput screening tests each substance at several concentrations.

For assay [2], the target named is Luciferin 4-monooxygenase (Photinus pyralis) (UniProt P08659). Briefly: Biochemical firefly luciferase enzyme assay for NPC (AID 624030).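 Note: purified P. pyralis luciferase at 10 nM with luciferin and ATP substrate; 0% = DMSO and -100% = full luciferase inhibition by PTC124 control; nearly all actives have a fitted effect of over 70% in size.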 The gist of the method: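 Direct inhibition of firefly luciferase enzyme (10 nM final, 50 mM Tris Acetate) assessed by luminescence within 5 minutes. Percent activity scaled between DMSO and PTC124 positive control, with concentration-effect curves classified by fit quality and response.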

A further assay relates to CP192. Briefly: qHTS profiling for inhibitors of Plasmodium falciparum proliferation (AID 504749).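 For activity, negative = inhibition: 0% = DMSO vehicle and full inhibition = artemisinin control.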 Note: nearly all actives have a fitted effect of over 60% in size. Note: potency is the fitted concentration of half-maximal effect. The settings on record: P. falciparum in erythrocytes, SYBR Green DNA, 72 h; series mostly up to 28.7 µM. The gist of the method: (§1)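 Infected RBCs, 0.3% parasitemia/2.5% Hct final; cpd 72 h, 37 C, 5% CO2; lysis buffer with saponin/triton/SYBR Green I, o/n RT dark; FI 485/535; norm. to artemisinin (0.29 uM) and DMSO.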

The next assay relates to CP211. Described as above. As to conditions: P. falciparum in erythrocytes, SYBR Green DNA, 72 h; series mostly up to 28.7 µM. Summed up:
as §1

The next assay relates to CP262. The description is as above. As to conditions: P. falciparum in erythrocytes, SYBR Green DNA, 72 h; series mostly up to 28.7 µM. Summed up: as §1
The next assay relates to CP269. Described as above. As to conditions: P. falciparum in erythrocytes, SYBR Green DNA, 72 h; series mostly up to 28.7 µM. The gist of the method: as §1
The next assay relates to CP286. The description is as above. The settings on record: P. falciparum in erythrocytes, SYBR Green DNA, 72 h; series mostly up to 28.7 µM. The gist of the method: as §1
A further assay relates to CP305. The description is as above. As to conditions: P. falciparum in erythrocytes, SYBR Green DNA, 72 h; series mostly up to 28.7 µM. Summed up:
as §1

A further assay relates to CP315. The assay is described as above. As to conditions: P. falciparum in erythrocytes, SYBR Green DNA, 72 h; series mostly up to 28.7 µM. Summed up:
as §1

The subject of a further assay is CP325. The assay is described as above. The settings on record: P. falciparum in erythrocytes, SYBR Green DNA, 72 h; series mostly up to 28.7 µM. The gist of the method:
as §1

The next assay has as its system Dd2. Described as above. As to conditions: P. falciparum in erythrocytes, SYBR Green DNA, 72 h; series mostly up to 28.7 µM. Summed up: as §1
In another assay the test system is FAB9. The assay is described as above. As to conditions: P. falciparum in erythrocytes, SYBR Green DNA, 72 h; series mostly up to 28.7 µM. Summed up: as §1
In another assay the test system is HB3. Described as above. The settings on record: P. falciparum in erythrocytes, SYBR Green DNA, 72 h; series mostly up to 28.7 µM. Summed up:
as §1

Another assay concerns JCK. Described as above. As to conditions: P. falciparum in erythrocytes, SYBR Green DNA, 72 h; series mostly up to 28.7 µM. Summed up:
as §1

A further assay relates to PC49. Described as above. As to conditions: P. falciparum in erythrocytes, SYBR Green DNA, 72 h; series mostly up to 28.7 µM. The gist of the method: as §1
A further assay relates to CP238. The description is as above. As to conditions: P. falciparum in erythrocytes, SYBR Green DNA, 72 h; series mostly up to 28.7 µM. Summed up:
as §1

Assay [3] can be described thus: S16 Schwann cell PMP22 intronic element beta-lactamase assay (AID 624044; calls by dose curve;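 note: 0% = DMSO and -100% = potassium clavulanate positive control; nearly all actives have a fitted effect of over 15% in size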). The settings on record: S16 rat Schwann cells, PMP22 element beta-lactamase FRET, 24 h; ratio activity, negative = inhibition: at 38.3 µM (top of the series). The gist of the method: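 Rat S16 Schwann cells with beta-Lac driven by a PMP22 intronic element, compound-treated 24 h at 37 °C. LiveBLAzer FRET B/G read: 460 nm normalized to potassium clavulanate vs DMSO; 535 nm FRET as viability; concentration-effect curves classified.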

The nature of assay [4]: qHTS profiling for inhibitors of Plasmodium falciparum proliferation (AID 504749).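 For activity, negative = inhibition: 0% = DMSO vehicle and full inhibition = artemisinin control.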 Note: nearly all actives have a fitted effect of over 60% in size. Note: potency is the fitted concentration of half-maximal effect. As to conditions: P. falciparum in erythrocytes, SYBR Green DNA, 72 h, at 28.7 µM (top of the series). The gist of the method: as §1
The next assay deals with CP185. The description is as above. The settings on record: P. falciparum in erythrocytes, SYBR Green DNA, 72 h; series mostly up to 28.7 µM. The gist of the method: as §1
A further assay deals with N140. The assay is described as above. As to conditions: P. falciparum in erythrocytes, SYBR Green DNA, 72 h; series mostly up to 28.7 µM. The gist of the method: as §1

Molecules are shown by their SMILES. Inconclusive results are not listed. Values without a mark were called inactive. The source made the active and inactive calls. Unless noted, calls come from the whole dose curve; as a rule, active = well fitted curve in the direction sought with a large enough effect; inconclusive = small, poorly fitted or top-dose-only effect, or another doubt; inactive = no such curve, though single readings can be large; an effect the other way counts as inactive or inconclusive.

Luciferin 4-monooxygenase (Photinus pyralis), sequence (P08659 whole entry, looked up): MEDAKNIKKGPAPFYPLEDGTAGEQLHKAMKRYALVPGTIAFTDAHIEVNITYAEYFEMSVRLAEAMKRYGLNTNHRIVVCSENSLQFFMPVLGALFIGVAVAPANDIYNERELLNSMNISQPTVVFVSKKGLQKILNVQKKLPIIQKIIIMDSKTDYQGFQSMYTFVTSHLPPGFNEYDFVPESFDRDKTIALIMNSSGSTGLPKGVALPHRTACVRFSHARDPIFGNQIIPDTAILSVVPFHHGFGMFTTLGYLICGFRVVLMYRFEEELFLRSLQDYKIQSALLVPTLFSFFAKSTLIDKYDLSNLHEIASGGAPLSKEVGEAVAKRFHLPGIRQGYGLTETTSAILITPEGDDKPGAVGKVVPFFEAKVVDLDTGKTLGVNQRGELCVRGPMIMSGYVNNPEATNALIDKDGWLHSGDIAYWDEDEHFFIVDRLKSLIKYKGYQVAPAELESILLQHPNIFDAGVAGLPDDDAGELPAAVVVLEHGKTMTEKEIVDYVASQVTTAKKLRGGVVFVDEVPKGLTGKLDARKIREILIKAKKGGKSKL
ATP-dependent 6-phosphofructokinase (Trypanosoma brucei brucei), sequence (O15648 whole entry, looked up): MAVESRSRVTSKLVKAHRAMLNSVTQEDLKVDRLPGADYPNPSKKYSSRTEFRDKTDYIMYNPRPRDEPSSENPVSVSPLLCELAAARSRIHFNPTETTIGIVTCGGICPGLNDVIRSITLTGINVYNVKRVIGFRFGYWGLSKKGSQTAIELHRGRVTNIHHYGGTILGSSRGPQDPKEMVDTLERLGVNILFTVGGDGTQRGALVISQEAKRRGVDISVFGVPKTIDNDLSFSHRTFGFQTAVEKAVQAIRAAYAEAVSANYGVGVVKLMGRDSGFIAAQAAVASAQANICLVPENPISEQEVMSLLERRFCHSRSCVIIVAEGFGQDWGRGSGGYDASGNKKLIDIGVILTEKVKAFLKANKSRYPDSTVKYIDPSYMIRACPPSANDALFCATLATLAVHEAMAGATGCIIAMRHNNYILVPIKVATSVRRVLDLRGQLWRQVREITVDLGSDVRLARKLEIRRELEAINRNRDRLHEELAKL

Regarding `C[C@@H]1CC2[C@@H]3C[C@H](F)C4=CC(=O)C(Cl)=C[C@]4(C)[C@@]3(F)[C@H](O)C[C@]2(C)[C@@]1(O)C(=O)CO` (stereo partly specified), the Potency entry (in assay [1]; in assay [2]; in the assay on CP192; in the assay on CP211; with CP262; with CP269) was “inactive” throughout. Also, the Potency result with CP286, in the assay with CP305, in the assay with CP315, in the assay on CP325, in the assay on Dd2 and in the assay on FAB9 was “inactive” throughout. The Potency entry with HB3, with JCK and with PC49 was “inactive” each time.
In the case of `CCC(=O)OC1C(N(C)C)CC(C)O[C@H]1O[C@H]1[C@H](C)[C@@H](O[C@H]2CC(OC)[C@@H](O)C(C)O2)[C@H](C)C(=O)O[C@@H](CC)[C@](C)(O)[C@@H](O)[C@H](C)C(=O)[C@@H](C)C[C@]1(C)O` (stereo partly specified), the Potency result (in [1]; in assay [2]; in the assay with CP192; in the assay on CP211; with CP238; with CP262) was “inactive” in each case. The Potency entry in the assay with CP305, in the assay with CP315, in the assay with CP325, in the assay on FAB9, with HB3 and with JCK was “inactive” in each case. The Potency result in the assay on PC49 was “inactive”. In addition, the Potency in the assay with Dd2 is 12.6 µM (active).
Take `CCN(CC)CCOCCOC(=O)C(CC)(CC)c1ccccc1` (tested in a mixture with another compound): the Potency result (in assay [1]; in assay [2]; in the assay on CP192; with CP262; with CP315; with FAB9) was “inactive” throughout. The Potency entry in the assay on JCK was “inactive”. Also, the values for the Potency in the assay with CP305 and in the assay on Dd2 were 8.49 µM (active) and 0.891 µM (active), respectively.
With `CC[C@H]1OC(=O)[C@H](C)C(=O)[C@H](C)[C@@H](OC2O[C@H](C)C[C@H](N(C)C)[C@@H]2O)[C@@](C)(OC)C[C@@H](C)C(=O)[C@@H](C)C2N(CCCCn3cnc(-c4cccnc4)c3)C(=O)O[C@@]21C` (stereo partly specified), the Potency result (in assay [1]; in assay [2]; in assay [3]; with CP185; with CP192; with CP211) was “inactive” in each case. Moreover, the Potency result in the assay on CP238, with CP262, with CP269, with CP286, with CP305 and in the assay on CP315 was “inactive” in each case. Further, the Potency result with CP325, in the assay on FAB9 and in the assay with PC49 was “inactive” in each case. Also, the activity, negative = inhibition in assay [4] (parasite line A) was -28.5%.
As for `Cc1cncc(C(=O)O)[n+]1[O-]`, the Potency result (in [1]; in assay [2]; in the assay with CP192; in the assay with CP211; with CP262; in the assay on CP269) was “inactive” each time. Further, the Potency result in the assay with CP286, with CP305, with CP315, in the assay on CP325, in the assay with Dd2 and with FAB9 was “inactive” in each case. The Potency result in the assay on HB3, with JCK and in the assay on PC49 was “inactive” in each case.
For `CCC1OC(=O)C[C@@H](O)[C@H](C)[C@@H](OC2OC(C)CC(N(C)C)C2O)[C@@H](CC=O)C[C@@H](C)C(=O)/C=C/[C@]2(C)OC2C1C` (stereo partly specified), the Potency result (in assay [1]; in [2]; in assay [3]; with FAB9; in the assay on JCK) was “inactive” in each case. The Potency is 2 µM (active) in the assay with CP185, 1.12 µM (active) in the assay on CP286 and 1 µM (active) in the assay with Dd2.
Consider `COc1ccc(CC(C)NCC(O)c2ccc(O)c(NC=O)c2)cc1` (stereo unspecified), for which the Potency result in [1], in [2] and in assay [3] was “inactive” throughout.
Regarding `O=C(O)c1ccccc1-c1c2ccc(=O)cc-2oc2cc(O)ccc12`, the Potency result (in [1]; in [2]; in [3]; in the assay on CP269; with CP286; in the assay on CP315) was “inactive” throughout.
Turning to `CC1=C(/C=C/C(C)=C\C=C\C(C)=C\C=C\C=C(C)\C=C\C=C(C)\C=C\C2=C(C)C[C@@H](O)CC2(C)C)C(C)(C)C[C@H](O)C1`, the Potency result (in assay [1]; in [2]; in assay [3]; in the assay on CP185; with CP192; with CP211) was “inactive” throughout. Moreover, the Potency entry in the assay with CP238, in the assay with CP262, with CP269, in the assay on CP305, in the assay on CP315 and in the assay with CP325 was “inactive” each time. The Potency entry in the assay on FAB9 was “inactive”. Further, the Potency was 11.2 µM (active) in the assay on CP286; 11.2 µM (active) with Dd2; 10 µM (active) in the assay with HB3; 7.08 µM (active) in the assay on N140; 7.08 µM (active) in the assay on PC49.
As for `C=C1N[C@]2(C(=O)COC(C)=O)[C@@H](C[C@H]3[C@@H]4CCC5=CC(=O)C=C[C@]5(C)[C@H]4[C@@H](O)C[C@@]32C)O1`, the Potency result (in assay [1]; in [2]; in assay [3]; with CP192; with CP315; with Dd2) was “inactive” throughout. Also, the Potency result in the assay on FAB9, with HB3, in the assay on JCK, in the assay with N140 and in the assay with PC49 was “inactive” in each case. The activity, negative = inhibition in assay [4] (parasite line B) was -29.8%.
On to `O=C(NC(CO)C(O)c1ccc([N+](=O)[O-])cc1)C(Cl)Cl` (stereo unspecified), for which the Potency entry (in assay [1]; in assay [2]; in assay [3]; in the assay on CP315; with FAB9; in the assay with JCK) was “inactive” in each case. In addition, the Potency result in the assay with PC49 is “inactive”. Besides, the Potency with CP269 was 3.01 µM (active); in the assay on CP325, 6.01 µM (active); in the assay with Dd2, 8.91 µM (active).

(Values after PubChem BioAssay (NCATS).)
